From PubChem BioAssay (Tox21)
Records with an inconclusive call do not appear. A number with no mark means an inactive call. The call rests on the fitted dose curve.

Experiment: qHTS assay to identify small molecule agonists of the NFkB signaling pathway - cell viability counter screen (AID 1159515); further: nearly all actives have a fitted effect of over 55% in size
Details: NFkB-bla ME-180 viability, CellTiter-Glo luminescence, 5 h; series mostly up to 61 µM; activity, negative = cytotoxic: at the top concentration
Excerpt: National Center for Advancing Translational Sciences [NCATS]
NIH Chemical Genomics Center [NCGC]
U.S. Environmental Protection Agency [EPA]
National Institutes of Environmental Health Sciences [NIEHS]
National Toxicology Program [NTP]
U.S. Food and Drug Administration [FDA]
Transcription factors and their stimulated target gene expression play pivotal roles across many cellular processes including responses to environmental stimuli. Proper regulation of associated pathways is critical to maintain cell health and function. Constitutive activation of transcription factor pathways has been implicated in tumors as it may block cellular functions such as apoptosis and lead to invasion and metastasis. One important transcription factor that stimulates gene expression in response to cytokines, UV radiation, and other stimuli is nuclear factor-kappa B (NFkB). To measure activation of the NFkB pathway, the CellSensor NFkB-bla ME-180 cell line (Life Technologies, Carlsbad, CA) that stably expresses beta-lactamase reporter gene under the regulation of a NF-kB response element was used. This assay allows measurement of the NFkB pathway activity induced by compounds in a ME-180 cell line. This system quantitates NF-kB activity using a FRET-based assay system where beta-lactamase expression disrupts FRET, allowing for fluorescent measurement of activity. This cell line has been used to screen the Tox21 10K compound library and to identify compounds that induce the NFkB pathway activity. The cytotoxicity of the Tox21 compound library against the NFkB-bla ME-180 cell line was tested in parallel by measuring cell viability using the CellTiter-Glo assay in the same wells.
Tox21 Assay Protocol Summary:
NFkB-bla ME-180 cells were dispensed at 2,000 cells/6 uL of assay medium per well into black wall/clear-bottom 1536-well plates using a Multidrop Combi (ThermoFisher Scientific, Waltham, MA) dispenser. After the assay plates were incubated at 37 C and 5% CO2 for an overnight, 23 nL of compounds dissolved in DMSO, positive controls or DMSO only was transferred to the assay plate by a Pintool station (Kalypsys, San Diego, CA). The assay plates were incubated at 37 C and 5% CO2 for 5 hr. One uL of LiveBLAzer B/G FRET substrate (Life Technologies) was added using a Flying Reagent Dispenser (Aurora Discovery, San Diego, CA) and the plates were incubated at room temperature for 1.5 hr. Fluorescence intensity (405 nm excitation, 460 nm and 530 nm emissions) was measured using an Envision plate reader (PerkinElmer, Shelton, CT). For cytotoxicity, 3 ul/well of CellTiter-Glo reagent was added into the assay plates using an FRD. After 30 min incubation at room temperature, the luminescence intensity was measured using a ViewLux plate reader (PerkinElmer).
On the % scale 0 is the no-effect control and ±100 the full control effect.

Row | Compound | activity, negative = cytotoxic
1 | COc1cc(C)cc(O)c1 | 12.4%
2 | Cc1nccn1CC1CCc2c(c3ccccc3n2C)C1=O (stereo not given) | 0.455%
3 | NCC[C@H](O)C(=O)N[C@@H]1C[C@H](N)[C@@H](O[C@H]2O[C@H](CN)[C@@H](O)[C@H](O)[C@H]2O)[C@H](O)[C@H]1O[C@H]1O[C@H](CO)[C@@H](O)[C@H](N)[C@H]1O | 8.7% [at 0.628 µM]
4 | CN1[C@@H]2CC[C@H]1CC(NC(=O)n1c(=O)[nH]c3ccccc31)C2 (stereo not given in full) | 0.447%
5 | C[C@H]1O[C@@H](n2cc(F)c(=O)[nH]c2=O)[C@H](O)[C@@H]1O | -12.6%
6 | CCCCCCCCCCC1CO1 (stereo not given) | 9.79%
7 | CC1=CCC2C(C1)C2(C)C (stereo not given) | 11.7%
8 | OCCCCCCO | 4.77% [at 78.8 µM]
9 | Cc1ccccc1C(=O)O | 0.205%
10 | O=[N+]([O-])c1ccc(CCO)cc1 | -2.37%
11 | CC(=O)O[C@H](CC(=O)[O-])C[N+](C)(C)C | 3.79%
12 | COc1ccc(N=[N+]([O-])c2ccc(OC)cc2)cc1 | 13.4%
13 | Nc1nc(F)nc2c1ncn2[C@@H]1O[C@H](CO)[C@@H](O)[C@@H]1O | -0.126%
14 | C=C(C)C(=O)NCCCN(C)C | 10.9%
15 | CC(C)CCOC(=O)CC(C)C | 8.98%
16 | Nc1cc(N)cc(C(=O)O)c1 | -11.5%
17 | O=Cc1ccccc1[N+](=O)[O-] | -6.38%
18 | COc1nc(C)nc(N)n1 | 8.88%
19 | CCCOCC(C)OCC(C)O (stereo not given) | 26.2% [at 78.8 µM]
20 | O=C(O)CCNC(=O)c1ccc(N=Nc2ccc(O)c(C(=O)O)c2)cc1 | 7%

Row | Compound | activity, negative = cytotoxic
21 | CCCCCCCCCCCCCCCCCC(=O)OCCCCCCCCCCCCCC(C)C | -15.1%
22 | CC/C=C\CCCCO | 15.7%
23 | c1ccc(SCCSc2ccccc2)cc1 | -0.604%
24 | CC1(C)OC(=O)Nc2ccc(Br)cc21 | 8%
25 | Cc1onc(-c2ccccc2)c1-c1ccc(S(N)(=O)=O)cc1 | -7.16%
26 | N#CCc1ccccc1[N+](=O)[O-] | 3.48%
27 | CC(C)(O)C(=O)c1ccc(OCCO)cc1 | 7.54%
28 | O=C(O)c1ccc[n+]([O-])c1 | 2.54%
29 | CCN1CCN(c2cc3c(cc2F)c(=O)c(C(=O)O)cn3C2CC2)CC1 | 4.89%
30 | CCN1CCCC(OC(=O)C(c2ccccc2)c2ccccc2)C1 (stereo not given) | -0.0387%
31 | NCCN1CCNC1=O | 5.93%
32 | NC(N)=NS(=O)(=O)c1ccc(N)cc1 | -0.505%
33 | CC(C)N1C(=O)c2ccccc2C1=O | 12.1%
34 | N[C@@H](CS)C(=O)O | -0.242% [at 78.8 µM]
35 | C=C(C)C(=O)OCCC(C)OC(=O)C(=C)C (stereo not given) | -1.23%
36 | CC(C)c1cccc(O)c1 | -1.46% [at 78.8 µM]
37 | NCCNC(=O)c1ccc(Cl)cn1 | 9.36%
38 | CC(C)c1cccc(C(C)C)c1N | 2.4%
39 | CN(C)N=Nc1ccccc1 | -3.72%
40 | CC(C)=CCC/C(C)=C/C(=O)O | 8.81%
